Measurements as given in PubChem BioAssay (NCI).
This is part of a sample that, as a whole, favours compounds with a hit. Of some 83,000 tested, about 20% had one in any assay.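 Interpretation: 100, growth as untreated; towards 0, rising growth inhibition; 0, no net growth; 0 to -100, cell death. Compounds scoring below 10 were considered active.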 A number with no mark means an inactive call. Activity calls are given as the source filed them.

The compounds below were run on HCC-2998 colon (assay: NCI-60 one-dose screen, 48 h (100 = growth as untreated, 0 = no growth, -100 = all killed)). Settings: 10 µM unless noted.

| SMILES | growth |
| --- | --- |
| COc1ccc(C(=O)/C(=N/Nc2ccccc2)c2ccc(OC)cc2)cc1 | 95.2% |
| Cn1c(=O)c2[nH]c(CC(=O)O)nc2n(C)c1=O | 101% |
| C=CC1=NC(C)(C)CC(C)O1 (centres undefined) | 110% |
| O=C(Nc1ccccc1)c1ccco1 | 84% |
| CCOC(=O)CNC | 96% |
| Cc1cc(Cl)cc(Cc2cc(Cl)cc(C)c2O)c1O | 13.1% |
| CC12CCC3c4ccc(O)cc4CCC3C1CCC2=O (centres undefined) | 102% |
| Cc1onc(-c2ccccc2Cl)c1C(=O)Cl | 102% |
| Nc1cc(N)ncn1 | 99.6% |
| ClCC(Cl)C1CCC(Cl)C(Cl)C1 (centres undefined) | 101% |
| O=[N+]([O-])c1ccc(-c2nc(N(CCO)CCO)c3ccccc3n2)o1 | -93.2% (active) |
| O=C(NCc1ccccc1)c1cccc([N+](=O)[O-])c1 | 108% |
| OCc1cccnc1 | 107% |
| Cc1onc(-c2c(F)cccc2Cl)c1-c1ncc(-c2ccc(Br)cc2)o1 | 58.6% |
| CC(C)c1ncc([N+](=O)[O-])n1C | 105% |
| Oc1ccc(CCC2CCNc3ccccc32)cc1 (centres undefined) | 102% |
| c1ccc2[nH]c(Cc3nc4ccccc4[nH]3)nc2c1 | 108% |
| CCOC(=O)C(CCC#N)(CCC#N)C(=O)OCC | 97.6% |

| SMILES | growth |
| --- | --- |
| CCOC(=O)C(COS(C)(=O)=O)(COS(C)(=O)=O)C(=O)OCC | 106% |
| CC(C)C(C)(C)C(=O)C(C)(C)C(C)(C)C | 104% |
| CC(=O)O[C@H]1CC[C@]2(C)C3=C(C(=O)C[C@H]2C1(C)C)[C@]1(C)CC[C@H]([C@H](C)CCC(=O)O)[C@@]1(C)CC3=O | 102% |
| CC(=O)OCC1CCC(COC(C)=O)CC1 (centres undefined) | 91.5% |
| CC(=O)NNC(=S)N/C=C/c1c(C)ccc([N+](=O)[O-])c1[N+](=O)[O-] | 107% |
| CCOC(=O)c1c[nH][nH]c1=O | 98.5% |
| O=S(Cc1ccccc1)/C(=C/NC(=S)Nc1ccccc1)c1ccccc1 (centres undefined) | 102% |
| CCOc1ccc(NC(=S)N2CCC(CCCC3CCN(C(=S)Nc4ccc(OCC)cc4)CC3)CC2)cc1 | 85.6% |
| COc1ccc(C)cc1NC(=O)SC(C)C | 98.5% [100 µM] |
| Nc1ncnc(Nc2ccc(C(F)(F)F)cc2)n1 | 101% |
| Cc1c(Cl)cccc1N=C=S | 92.9% |
| O=C(OC1CCCC1)c1ccccc1Cl | 103% |
| BrCc1cccc(C[P+](c2ccccc2)(c2ccccc2)c2ccccc2)c1 | 33.1% |
| Cc1c(-c2ccc(C3CCCCC3)cc2)nc2ccc(F)cc2c1C(=O)O | 49.9% |
| CC(=O)NC(CCc1ccc(Cl)c(Cl)c1)c1cccc(O)c(=O)c1 (centres undefined) | 22.6% |
| COc1cccc(C(=O)NNC(=O)c2cccc3ccccc23)c1 | 102% |
| O=C(CCl)Nc1ccccc1SCc1cc(Cl)cc2c1OCOC2 | 99.1% |
| CCN(CC)c1ccc2nc3ccc(N=Nc4ccc(N(C)C)cc4)cc3[n+](-c3ccccc3)c2c1 | -69.7% (active) |

What follows are compounds tested on KM12 colon in the same assay as above. Settings: 10 µM unless noted.

| SMILES | growth |
| --- | --- |
| COc1ccc(C(=O)/C(=N/Nc2ccccc2)c2ccc(OC)cc2)cc1 | 90% |
| Cn1c(=O)c2[nH]c(CC(=O)O)nc2n(C)c1=O | 105% |
| C=CC1=NC(C)(C)CC(C)O1 (centres undefined) | 109% |
| Cc1cc(Cl)cc(Cc2cc(Cl)cc(C)c2O)c1O | -5.92% (active) |
| CC12CCC3c4ccc(O)cc4CCC3C1CCC2=O (centres undefined) | 109% |
| Cc1onc(-c2ccccc2Cl)c1C(=O)Cl | 119% |
| Nc1cc(N)ncn1 | 101% |
| ClCC(Cl)C1CCC(Cl)C(Cl)C1 (centres undefined) | 105% |
| O=[N+]([O-])c1ccc(-c2nc(N(CCO)CCO)c3ccccc3n2)o1 | -29.1% (active) |
| C=CCC(OC(C)=O)c1ccc(OC)c(OC)c1 (centres undefined) | 99% |
| C/C(Cc1ccccc1)=N\O | 103% |
| O=C(NCc1ccccc1)c1cccc([N+](=O)[O-])c1 | 85% |
| OCc1cccnc1 | 105% |
| Cc1onc(-c2c(F)cccc2Cl)c1-c1ncc(-c2ccc(Br)cc2)o1 | 36.4% |
| Oc1ccc(CCC2CCNc3ccccc32)cc1 (centres undefined) | 88.4% |
| CCOC(=O)C(CCC#N)(CCC#N)C(=O)OCC | 106% |
| CCOC(=O)C(COS(C)(=O)=O)(COS(C)(=O)=O)C(=O)OCC | 107% |

| SMILES | growth |
| --- | --- |
| CC(C)C(C)(C)C(=O)C(C)(C)C(C)(C)C | 107% |
| CC(=O)O[C@H]1CC[C@]2(C)C3=C(C(=O)C[C@H]2C1(C)C)[C@]1(C)CC[C@H]([C@H](C)CCC(=O)O)[C@@]1(C)CC3=O | 106% |
| CC(=O)OCC1CCC(COC(C)=O)CC1 (centres undefined) | 99.2% |
| CC(=O)NNC(=S)N/C=C/c1c(C)ccc([N+](=O)[O-])c1[N+](=O)[O-] | 97.2% |
| CCOC(=O)c1c[nH][nH]c1=O | 111% |
| O=S(Cc1ccccc1)/C(=C/NC(=S)Nc1ccccc1)c1ccccc1 (centres undefined) | 99% |
| CCOc1ccc(NC(=S)N2CCC(CCCC3CCN(C(=S)Nc4ccc(OCC)cc4)CC3)CC2)cc1 | 90.6% |
| COc1ccc(C)cc1NC(=O)SC(C)C | 101% [100 µM] |
| Nc1ncnc(Nc2ccc(C(F)(F)F)cc2)n1 | 105% |
| Cc1c(Cl)cccc1N=C=S | 108% |
| BrCc1cccc(C[P+](c2ccccc2)(c2ccccc2)c2ccccc2)c1 | 30.2% |
| Cc1c(-c2ccc(C3CCCCC3)cc2)nc2ccc(F)cc2c1C(=O)O | 32% |
| CC(=O)NC(CCc1ccc(Cl)c(Cl)c1)c1cccc(O)c(=O)c1 (centres undefined) | 18.1% |
| COc1cccc(C(=O)NNC(=O)c2cccc3ccccc23)c1 | 115% |
| O=C(CCl)Nc1ccccc1SCc1cc(Cl)cc2c1OCOC2 | 96.8% |
| CCN(CC)c1ccc2nc3ccc(N=Nc4ccc(N(C)C)cc4)cc3[n+](-c3ccccc3)c2c1 | -64.3% (active) |
